The values below come from PubChem BioAssay (EPA / NIEHS).

Structures are written as SMILES. Calls of active or inactive are those of the source. How the source made its calls: active means hit-call score of the fitted dose curve at least 0.9, where 1 is the maximum; inactive means score below 0.9.

Read-out in experiment [1]: TIMP metallopeptidase inhibitor 2 (TIMP2), TIMP2 (gene 7077)
Nature of the experiment: BSK_KF3CT_TIMP2: BioMAP Diversity Plus: KF3CT Assay for TIMP metallopeptidase inhibitor 2 (TIMP2) Biomarker Activity (AID 2283071). The note with it: primary human keratinocytes with fibroblasts; actives raise or lower the signal. The method, boiled down: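 Chemicals were dosed onto human skin primary co-cultures of keratinocytes and foreskin fibroblasts, and TIMP-2 was measured by ELISA after 24 hours. Activity in either direction was fitted relative to DMSO.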

Read-out in experiment [2]: Transforming growth factor beta 1 (TGFb1), TGFB1 (gene 7040)
Nature of the experiment: BSK_KF3CT_TGFb1: BioMAP Diversity Plus: KF3CT Assay for Transforming growth factor beta 1 (TGFb1) Biomarker Activity (AID 2283072). The note with it: primary human keratinocytes with fibroblasts; actives raise or lower the signal. The method in brief: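 KF3CT co-culture (keratinocytes + fibroblasts), 24 h exposure → TGF-b1 ELISA → bidirectional fit, DMSO = baseline. Parallel SRB total-protein staining (0.1% SRB, 10% TCA fixation, 560 nm) for cytotoxicity.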

Read-out in experiment [3]: C-C motif chemokine 2 (Homo sapiens) (UniProt P13500)
The experiment in a line: BSK_KF3CT_MCP1: BioMAP Diversity Plus: KF3CT Assay for Monocyte Chemoattractant Protein 1 (MCP1/CCL2) Biomarker Activity (AID 2283073). As to conditions: primary human keratinocytes with fibroblasts; actives raise or lower the signal. The method, boiled down: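 Human keratinocyte–foreskin fibroblast co-culture; MCP-1 measured by ELISA 24 h after dosing. Bidirectional fit vs DMSO; cytotoxicity tracked by SRB total protein in parallel cultures.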

Read-out in experiment [4]: Matrix Metallopeptidase 9 (MMP9), MMP9 (gene 4318)
The experiment in a line: BSK_KF3CT_MMP9: BioMAP Diversity Plus: KF3CT Assay for Matrix Metallopeptidase 9 (MMP9) Biomarker Activity (AID 2283074).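 On AC50: MMP9 protein level quantified by ELISA in the co-culture.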 The note with it: primary human keratinocytes with fibroblasts; actives raise or lower the signal. The method in brief:
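Values come from bidirectional fitting relative to DMSO of MMP-9 levels, which were measured by ELISA. Measurements were taken 24 h after chemical dosing of a keratinocyte and foreskin fibroblast co-culture.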

Read-out in experiment [5]: urokinase plasminogen activator (uPA), PLAU (gene 5328)
The experiment in a line: BSK_KF3CT_uPA: BioMAP Diversity Plus: KF3CT Assay for urokinase plasminogen activator (uPA) Biomarker Activity (AID 2283075). As to conditions: primary human keratinocytes with fibroblasts; actives raise or lower the signal. The method in brief: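 Values derive from bidirectional fitting against DMSO controls. Keratinocyte/foreskin fibroblast co-cultures received chemical; 24 h later uPA was detected by ELISA, with SRB total-protein staining in parallel wells for overt cytotoxicity.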

Read-out in experiment [6]: CD40, CD40 (gene 958)
Nature of the experiment: BSK_LPS_CD40: BioMAP Diversity Plus: LPS Assay for CD40 Biomarker Activity (AID 2283076). The note with it: primary human HUVEC with PBMC; actives raise or lower the signal. The method in brief:
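HUVEC plus PBMC co-culture stimulated with LPS; CD40 quantified by ELISA 24 h after compound dosing. Fitting was bidirectional relative to DMSO. SRB staining of parallel cultures flagged overt cytotoxicity.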

Read-out in experiment [7]: E-selectin (Homo sapiens) (UniProt P16581)
The experiment in a line: BSK_LPS_Eselectin: BioMAP Diversity Plus: LPS Assay for Eselectin Biomarker Activity (AID 2283077). As to conditions: primary human HUVEC with PBMC; actives raise or lower the signal. The method, boiled down: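 Human umbilical vein endothelial cells co-cultured with PBMC under LPS stimulation; cell-surface E-selectin measured by ELISA 24 h after dosing. Change in either direction versus DMSO, with SRB total-protein staining in parallel cultures for cytotoxicity.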

Read-out in experiment [8]: Interleukin-8 (IL8), CXCL8 (gene 3576)
Nature of the experiment: BSK_LPS_IL8: BioMAP Diversity Plus: LPS Assay for Interleukin-8 (IL8) Biomarker Activity (AID 2283078). As to conditions: primary human HUVEC with PBMC; actives raise or lower the signal. The method in brief: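 Human umbilical vein endothelial cells co-cultured with PBMC, LPS-stimulated, exposed to compound for 24 h. IL-8 quantified by ELISA; fitted in both directions against DMSO, with SRB total-protein staining of parallel cultures for cytotoxicity.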

The nature of experiment [9]: BSK_LPS_SRB: Viability Assessment in the BioMAP Diversity Plus: LPS Assay (AID 2283079).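 Further: total protein by sulforhodamine B absorbance as a cytotoxicity measure; measured one day after compound addition; fitted in both directions against DMSO so loss or gain of signal counts.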 The note with it: primary human HUVEC with PBMC. The method in brief:
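Co-culture of human umbilical vein endothelial cells and PBMC, read 24 h after dosing. Total protein by 0.1% SRB staining after 10% TCA fixation, absorbance at 560 nm; bidirectional fit against DMSO.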

Read-out in experiment [10]: Interleukin-1 alpha (IL1a), IL1A (gene 3552)
Nature of the experiment: BSK_LPS_IL1a: BioMAP Diversity Plus: LPS Assay for Interleukin-1 alpha (IL1a) Biomarker Activity (AID 2283080). As to conditions: primary human HUVEC with PBMC; actives raise or lower the signal. The method, boiled down:
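Human umbilical vein endothelial cells co-cultured with PBMC and stimulated with LPS; IL-1a measured by ELISA 24 h after dosing. Bidirectional fitting against DMSO; cytotoxicity checked by SRB staining in parallel cultures.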

Read-out in experiment [11]: Monocyte Chemoattractant Protein-1 (MCP1), CCL2 (gene 6347)
Nature of the experiment: BSK_LPS_MCP1: BioMAP Diversity Plus: LPS Assay for Monocyte Chemoattractant Protein-1 (MCP1) Biomarker Activity (AID 2283081).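 On AC50: secreted MCP-1 protein quantified by ELISA in culture supernatant.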 As to conditions: primary human HUVEC with PBMC; actives raise or lower the signal. The method, boiled down:
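Human umbilical vein endothelial cells co-cultured with PBMC, LPS-stimulated; secreted MCP-1 measured by ELISA 24 h after compound addition. Bidirectional curve fitting against DMSO baseline; SRB total-protein staining in parallel cultures for cytotoxicity.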

Read-out in experiment [12]: Tissue Factor, F3 (gene 2152)
Nature of the experiment: BSK_LPS_TissueFactor: BioMAP Diversity Plus: LPS Assay for Tissue Factor Biomarker Activity (AID 2283084). The note with it: primary human HUVEC with PBMC; actives raise or lower the signal. The method in brief:
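Human umbilical vein endothelial cells co-cultured with PBMC were dosed with compound. Cell-surface CD142 was measured by ELISA 24 h later. Activity was fitted bidirectionally against DMSO, with SRB total-protein staining in parallel cultures for cytotoxicity.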

Read-out in experiment [13]: Tumor necrosis factor (Homo sapiens) (UniProt P01375)
The experiment in a line: BSK_LPS_TNFa: BioMAP Diversity Plus: LPS Assay for Tumour Necrosis Factor alpha (TNFa) Biomarker Activity (AID 2283085). As to conditions: primary human HUVEC with PBMC; actives raise or lower the signal. The method in brief:
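Cells (umbilical vein endothelium plus peripheral blood mononuclear cells) were dosed with chemical, incubated 24 h, then TNFa was quantified by ELISA; values derive from bidirectional fitting with DMSO as baseline.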

Read-out in experiment [14]: Vascular cell adhesion molecule 1 (VCAM1), VCAM1 (gene 7412)
Nature of the experiment: BSK_LPS_VCAM1: BioMAP Diversity Plus: LPS Assay for Vascular cell adhesion molecule 1 (VCAM1) Biomarker Activity (AID 2283086). As to conditions: primary human HUVEC with PBMC; actives raise or lower the signal. The method, boiled down:
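Cells are dosed in an LPS-stimulated endothelial/mononuclear co-culture and, after 24 h, VCAM-1 is quantified by ELISA. Activity in either direction is fitted relative to the DMSO negative control.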

Read-out in the next experiment: CD38, CD38 (gene 952)
The experiment in a line: BSK_SAg_CD38: BioMAP Diversity Plus: SAg Assay for CD38 Biomarker Activity (AID 2283087). As to conditions: primary human HUVEC with PBMC; actives raise or lower the signal. The method, boiled down:
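CD38 quantified by ELISA (fluorescence) in a superantigen-activated endothelial cell–PBMC co-culture at 24 h post-dose. Activity fitted in both directions relative to DMSO; parallel SRB and Alamar Blue cytotoxicity read-outs.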

Read-out in experiment [15]: CD40, CD40 (gene 958)
Nature of the experiment: BSK_SAg_CD40: BioMAP Diversity Plus: SAg Assay for CD40 Biomarker Activity (AID 2283088). As to conditions: primary human HUVEC with PBMC; actives raise or lower the signal. The method, boiled down:
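HUVEC plus PBMC co-culture, superantigen-activated, with CD40 read by ELISA 24 h after dosing. Curves fitted in both directions against DMSO. Overt cytotoxicity checked by parallel SRB total-protein staining.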

Read-out in the next experiment: CD69, CD69 (gene 969)
Nature of the experiment: BSK_SAg_CD69: BioMAP Diversity Plus: SAg Assay for CD69 Biomarker Activity (AID 2283089).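 On AC50: cell surface CD69 protein quantified by ELISA with fluorescence detection.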 As to conditions: primary human HUVEC with PBMC; actives raise or lower the signal. The method in brief:
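ELISA, fluorescence read-out: CD69 on human umbilical vein endothelial cell + PBMC co-culture, 24 h post-dosing. Gain or loss of signal fitted bidirectionally against DMSO baseline.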

Read-out in experiment [16]: Monocyte Chemoattractant Protein-1 (MCP1), CCL2 (gene 6347)
Nature of the experiment: BSK_SAg_MCP1: BioMAP Diversity Plus: SAg Assay for Monocyte Chemoattractant Protein-1 (MCP1) Biomarker Activity (AID 2283090). The note with it: primary human HUVEC with PBMC; actives raise or lower the signal. The method in brief:
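Values derive from bidirectional fitting of ELISA-measured MCP1 against DMSO controls. Readings were taken 24 h after dosing human vascular endothelial cells co-cultured with peripheral blood mononuclear cells under superantigen stimulation.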

Read-out in experiment [17]: Macrophage colony-stimulating factor (MCSF), CSF1 (gene 1435)
The experiment in a line: BSK_LPS_MCSF: BioMAP Diversity Plus: LPS Assay for Macrophage colony-stimulating factor (MCSF) Biomarker Activity (AID 2283083). The note with it: primary human HUVEC with PBMC; actives raise or lower the signal. The method in brief: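 HUVEC–PBMC co-culture, M-CSF measured by ELISA 24 h after chemical dosing. Fitted in both directions relative to DMSO as negative control; overt cytotoxicity assessed by SRB total-protein staining in parallel cultures.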

Sequence of E-selectin (Homo sapiens) (P16581 whole entry, looked up): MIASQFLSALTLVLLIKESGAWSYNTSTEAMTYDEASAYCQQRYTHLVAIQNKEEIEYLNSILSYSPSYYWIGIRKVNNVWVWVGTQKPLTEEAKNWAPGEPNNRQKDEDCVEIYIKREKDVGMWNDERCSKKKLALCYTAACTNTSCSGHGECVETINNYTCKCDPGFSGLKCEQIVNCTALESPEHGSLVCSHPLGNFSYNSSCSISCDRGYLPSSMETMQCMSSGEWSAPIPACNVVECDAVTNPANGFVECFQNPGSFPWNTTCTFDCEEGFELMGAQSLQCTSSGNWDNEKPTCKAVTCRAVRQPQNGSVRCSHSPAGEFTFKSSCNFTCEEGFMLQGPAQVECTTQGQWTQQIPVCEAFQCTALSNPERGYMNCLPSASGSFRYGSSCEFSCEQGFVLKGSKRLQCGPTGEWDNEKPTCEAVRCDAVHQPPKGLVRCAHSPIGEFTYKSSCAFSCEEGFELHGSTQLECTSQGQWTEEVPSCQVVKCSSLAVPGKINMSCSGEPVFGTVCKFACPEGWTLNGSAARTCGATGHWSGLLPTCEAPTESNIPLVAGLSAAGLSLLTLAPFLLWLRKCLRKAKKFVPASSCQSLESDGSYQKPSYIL
Sequence of Tumor necrosis factor (Homo sapiens) (P01375 whole entry, looked up): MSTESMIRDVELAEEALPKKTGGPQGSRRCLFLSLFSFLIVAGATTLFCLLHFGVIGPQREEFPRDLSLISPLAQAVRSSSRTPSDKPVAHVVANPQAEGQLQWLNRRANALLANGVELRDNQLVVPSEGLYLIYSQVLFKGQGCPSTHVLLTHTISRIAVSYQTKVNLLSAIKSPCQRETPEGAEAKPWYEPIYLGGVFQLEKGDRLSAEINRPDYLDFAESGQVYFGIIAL

With `CCCCN(CCCC)N=O`, the outcome is “inactive” in experiment [1]; “inactive” in experiment [2]; “inactive” in [3]; “inactive” in experiment [4]; “inactive” in [5]; “inactive” with CD40, CD40 (gene 958) [6]. Also, the outcome in experiment [7], in experiment [8], in [9], in [10], in [11] and in [12] was inactive. Further, the outcome in [13] was “inactive”; in experiment [14], “inactive”; in the experiment with CD38, CD38 (gene 952), “inactive”; in the experiment with CD40, CD40 (gene 958) [15] it was “inactive”; with CD69, CD69 (gene 969) it was “inactive”; in experiment [16], “inactive”.
Regarding `CC(C)(C)c1ccccc1OP(=O)(Oc1ccccc1)Oc1ccccc1`, the AC50 (usually the concentration at which the activity in the assay is half-maximal) in experiment [1] was 20 µM (active); in experiment [4], 8.49 µM (active); with CD40, CD40 (gene 958) [6], 25.3 µM (active); in [7] it was 20 µM (active); in [8] it was 20 µM (active); in experiment [9] it was 20 µM (active). Besides, the AC50 in experiment [10] was 27.3 µM (active); in experiment [11], 20 µM (active); in experiment [14], 20 µM (active); with CD38, CD38 (gene 952), 30.7 µM (active); in the experiment with CD40, CD40 (gene 958) [15], 28.3 µM (active); with CD69, CD69 (gene 969), 27.5 µM (active). Besides, the result in experiment [2], in [3], in [5] and in experiment [13] was inactive.
With `CCCCOCCOP(=O)(OCCOCCCC)OCCOCCCC`, the outcome in experiment [1] was “inactive”; in experiment [3], “inactive”; in [5], “inactive”; in the experiment with CD40, CD40 (gene 958) [6] it was “inactive”; in experiment [7], “inactive”; in [8] it was “inactive”. In addition, the result in experiment [9], in experiment [10], in experiment [11], in [17], in [13] and in [14] was inactive. The outcome with CD38, CD38 (gene 952) was “inactive”; in the experiment with CD40, CD40 (gene 958) [15], “inactive”; in the experiment with CD69, CD69 (gene 969), “inactive”; in experiment [16], “inactive”. Also, the AC50 in experiment [2] was 0.016 µM (active); in experiment [4], 3.97 µM (active).
For the compound `CC(Cc1ccc(OCC(=O)O)cc1)NCC(O)c1csc(C(F)(F)F)n1` (centres undefined), the outcome was “inactive” in experiment [1]; “inactive” in [2]; “inactive” in experiment [3]; “inactive” in experiment [4]; “inactive” in experiment [5]; “inactive” with CD40, CD40 (gene 958) [6]. Besides, the result in experiment [7], in [8], in experiment [9], in [10], in experiment [11] and in experiment [12] was inactive. Further, the outcome in experiment [13] was “inactive”; with CD38, CD38 (gene 952), “inactive”; in the experiment with CD40, CD40 (gene 958) [15] it was “inactive”; with CD69, CD69 (gene 969), “inactive”; in experiment [16] it was “inactive”.
